Assay results reported in PubChem BioAssay AID493206 (National Center for Advancing Translational Sciences (NCATS), 2011).
Values joined by “and” are separate entries in the source; they are usually repeats but may differ in a detail not shown here. Equal values may be shown once. Records with an inconclusive call do not appear. Active and inactive are the calls of the source. Calls come from the whole dose curve; as a rule, active = well fitted inhibition curve with a large enough effect; inconclusive = small, poorly fitted or top-dose-only effect; inactive = flat fitted curve, though single readings scatter.

target: Dual specificity tyrosine-phosphorylation-regulated kinase 1A (Homo sapiens) (UniProt Q13627); experiment: Assay for Inhibitors of Dual-Specificity Tyrosine-(Y)-Phosphorylation Regulated Kinase 1A (Kinase-Glo assay): round 2 SAR; details: recombinant DYRK1A, Kinase-Glo ATP depletion luminescence; series mostly up to 76.9 µM; activity, negative = inhibition: at the top concentration
Excerpt: NIH Molecular Libraries Probe Production Centers Network [MLPCN] NIH Chemical Genomics Center [NCGC] MLPCN Grant: 1R03MH084827-01 PI Name: Tom Misteli NCGC Assay Overview: The CMGC group of protein kinases which includes CDK-like kinases (Clk) and Dyks are essential kinases found in all eukaryotes. Clks have been implicated to play a role in the regulation of alternative splicing; while Dyrks, in particular over expression of Dyrk1A, has been linked to diseases as Down syndrome (DS; OMIM 190685) and Alzheimer disease (AD; OMIM 104300). Among the members of the CMGC group, the Clks and the Dyrks are very closely related therefore to determine validity and selectivity of an active compound observed in the CLK4 qHTS screen (AID:1770), a bioluminescent counter-screen against Dyrk1A was developed. In addition, potent and selective compounds against Dyrk1A were identified to further assess the role of this enzyme in DS and AD. Dyrk1A (Invitrogen, cat # PV3785) was assayed using ATP and DYRKtide (AnaSpec, cat# 62698) as substrates. Promega Kinase-Glo (cat# V6712) technology was used to detect the residual ATP following kinetic reaction. The Kinase-Glo Plus contains Ultra-Glo [5] luciferase and D-luciferin which generates a bioluminescence signal from the remaining ATP. No enzyme and harmine (Sigma, cat # 286044-1G), a compound shown to inhibit Dyrks were used as a positive control; while DMSO treatment was used as a negative control.
NCGC Assay Protocol Summary: Two uL/well of substrate solution (8uM Dyrktide, 2uM ATP, 25mM Tris-HCl pH 7.5, 10mM MgCl2 , 0.5mM EGTA, 5mM cystein, 0.01% Triton X-100 final concentration) was dispensed into 1536-well assay plates (Greiner, solid white, medium-binding plates) with Aurora Discovery BioRAPTR Flying Reagent Dispenser (FRD, Beckton-Dickenson). Compound solution (23 nL) was transferred to the assay plate using Kalypsys pin tool equipped with a 1536-pin tool. One uL/well enzyme solution (5nM Dyrk1A, 25mM Tris-HCl pH7.5, 10mM MgCl2, 0.5mM EGTA, 5mM cystein, 0.01% Triton X-100 final concentration) was then added using FRD yielding a total kinase reaction volume of 3uL/well. After 2 hours of room temperature incubation, 3uL Kinase-Glo detection reagent was added for a final assay volume of 6uL/well. The plates were spun for 30 seconds (1000 rpm) and incubated at ambient temperature for 2 minutes followed by a luminescence read using Perkin Elmer ViewLux plate reader at 3 seconds exposure time and 2x binning.

| Structure (SMILES) | Potency | activity, negative = inhibition |
| --- | --- | --- |
| c1nc(NCC2CCCCC2)c2cc(-c3ccc4c(c3)OCO4)ccc2n1 | 0.26 µM (active) | – |
| c1coc(CNc2ncnc3ccc(-c4ccc5c(c4)OCO5)cc23)c1 | 0.207 µM (active) | – |
| COc1cccc(-c2ccc3ncnc(NCc4cc(C)cs4)c3c2)c1 | 5.82 µM (active) | – |
| Cc1cccc(CNc2ncnc3ccc(-c4ccc5c(c4)OCO5)cc23)c1 | 1.04 µM (active) | – |
| Fc1cccc(CNc2ncnc3ccc(-c4ccoc4)cc23)c1 | 0.823 µM (active) | – |
| Fc1cccc(CNc2ncnc3ccc(-c4ccccc4Cl)cc23)c1 | 16.4 µM (active) | – |
| Cc1ccc(CNc2ncnc3ccc(-c4ccc([C@@H](C)O)o4)cc23)o1 | 26 µM (active) and 16.4 µM (active) and 23.2 µM (active) | – |
| Cc1cccc(CNc2ncnc3ccc(-c4cccnc4)cc23)c1 | 29.2 µM (active) | – |
| OCc1ccc(-c2ccc3ncnc(N4CCOCC4)c3c2)o1 | 16.4 µM (active) | – |
| CN(CC1CCCCO1)c1ncnc2ccc(-c3ccc4c(c3)OCO4)cc12 (centres undefined) | 0.292 µM (active) | – |
| c1nc(N2CCOCC2)c2cc(-c3ccc4c(c3)OCO4)ccc2n1 | 1.46 µM (active) | – |
| C[C@@H](O)c1ccc(-c2ccc3ncnc(NCc4cccs4)c3c2)o1 | 23.2 µM (active) | – |
| CN(C)CCCNc1ncnc2ccc(-c3ccc4c(c3)OCO4)cc12 | 8.23 µM (active) | – |
| CCNC(=O)c1ccc(-c2ccc3ncnc(NCc4nccs4)c3c2)o1 | 10.4 µM (active) | – |
| CN(CC(=O)O)c1ncnc2ccc(-c3ccc4c(c3)OCO4)cc12 | 8.23 µM (active) | – |
| Cc1csc(CNc2ncnc3ccc(-c4ccc5c(c4)OCO5)cc23)n1 | 0.207 µM (active) | – |
| Cc1csc(CNc2ncnc3ccc(-c4ccc(C(=O)O)o4)cc23)n1 | 14.6 µM (active) | – |
| Cc1nc(CCNc2ncnc3ccc(-c4ccc5c(c4)OCO5)cc23)cs1 | 0.26 µM (active) | – |
| Clc1ccccc1-c1ccc2ncnc(NCc3cccnc3)c2c1 | 26 µM (active) | – |
| c1nc(NCc2ccc3c(c2)OCO3)c2cc(-c3ccc4c(c3)OCCO4)ccc2n1 | 4.12 µM (active) | – |

| Structure (SMILES) | Potency | activity, negative = inhibition |
| --- | --- | --- |
| Clc1cccc(-c2ccc3ncnc(NCc4cccs4)c3c2)c1 | 13 µM (active) | – |
| c1cncc(CNc2ncnc3ccc(-c4ccco4)cc23)c1 | 26 µM (active) | – |
| Clc1cccc(-c2ccc3ncnc(NCc4ccc5c(c4)OCO5)c3c2)c1 | – | -15.5% (inactive) |
| c1csc(CNc2ncnc3ccc(-c4ccc5c(c4)OCO5)cc23)n1 | 0.184 µM (active) | – |
| CN(CC1CCCO1)c1ncnc2ccc(-c3ccc4c(c3)OCO4)cc12 (centres undefined) | 0.26 µM (active) | – |
| COc1cccc(Nc2ncc3nc(-c4cn(C)c5ccccc45)c(=O)n(CCC#N)c3n2)c1 | – | -13.8% (inactive) |
| Cc1ccc(CN(C)c2ncnc3ccc(-c4ccc(C(=O)O)o4)cc23)o1 | 16.4 µM (active) | – |
| CS(=O)(=O)CCNCc1ccc(-c2ccc3ncnc(Nc4ccc(OCc5cccc(F)c5)c(Cl)c4)c3c2)o1 | – | -4.73% (inactive) |
| c1cncc(CNc2ncnc3ccc(-c4ccc5c(c4)OCO5)cc23)c1 | 0.412 µM (active) | – |
| CN1CCN(c2ncc3nc(-c4cn(C)c5ccccc45)c(=O)n(Cc4cccs4)c3n2)CC1 | – | -6.07% (inactive) |
| CC(Nc1ncnc2ccc(-c3ccc4c(c3)OCO4)cc12)c1ccco1 (centres undefined) | 0.582 µM (active) | – |
| Cc1csc(CNc2ncnc3ccc(-c4ccoc4)cc23)c1 | 3.68 µM (active) | – |
| CC(O)c1ccc(-c2ccc3ncnc(NCCc4cnc[nH]4)c3c2)o1 (centres undefined) | 23.2 µM (active) | – |
| Clc1ccccc1-c1ccc2ncnc(NCc3ccc4c(c3)OCO4)c2c1 | – | -14.5% (inactive) |
| Cc1csc(CNc2ncnc3ccc(-c4cccnc4)cc23)c1 | 23.2 µM (active) | – |
| Fc1cccc(CNc2ncnc3ccc(-c4cccnc4)cc23)c1 | 26 µM (active) | – |
| c1cncc(CNc2ncnc3ccc(-c4ccc5c(c4)OCCO5)cc23)c1 | 1.16 µM (active) | – |
| c1nc(N2CCNCC2)c2cc(-c3ccc4c(c3)OCO4)ccc2n1 | 5.19 µM (active) | – |
| Cc1ccc(CNc2ncnc3ccc(-c4ccc(C(=O)O)o4)cc23)o1 | 10.4 µM (active) | – |
